From the supplement of paper PMC9023506
Where a name gives a salt, the structure may show the parent alone.

Each compound was assayed on Danio rerio larvae (5 dpf) (assay: excitability to 1-s acoustic pulses, difference vs DMSO (percentage points (treated minus DMSO)); higher = more of the behaviour than the DMSO vehicle control). Conditions: 10 µM; exposure time: 3 h pre-incubation + 3 h imaging.
Experimental: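 5-dpf wild-type zebrafish larvae were imaged in 96-well plates. They were treated with 190 Tocris FDA-approved drugs at 10 µM (1 µl/ml DMSO) for 3 h before and 3 h during imaging at 28.5 °C, 48 larvae per drug. Automated image analysis gave % time moving and optomotor responses. Values are drug group mean minus DMSO vehicle mean (n=844), in percentage points, for 10 behaviours.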

Row | Compound | excitability to 1-s acoustic pulses
1 | CC(C)C(=O)Nc1ccc([N+](=O)[O-])c(C(F)(F)F)c1 [Flutamide] | -5.4
2 | NS(=O)(=O)c1cc2c(cc1Cl)NC(C1CC3C=CC1C3)NS2(=O)=O (stereo not given) [Cyclothiazide] | 0.586
3 | CC(=O)NC[C@H]1CN(c2ccc(N3CCOCC3)c(F)c2)C(=O)O1 [Linezolid] | 7.52
4 | CC(C)(C#N)c1cc(Cn2cncn2)cc(C(C)(C)C#N)c1 [Anastrozole] | 3.65
5 | Nc1nc2c(ncn2COCCO)c(=O)[nH]1 [Acyclovir] | 0.524
6 | Nc1ncn([C@H]2C[C@H](O)[C@@H](CO)O2)c(=O)n1 [Decitabine] | 6.23
7 | CS(=O)(=O)CCNCc1ccc(-c2ccc3ncnc(Nc4ccc(OCc5cccc(F)c5)c(Cl)c4)c3c2)o1 [Lapatinib] | 14.5
8 | O=C(O)CCCc1ccccc1 [Sodium 4-Phenylbutyrate] | 2.04
9 | CC(C)(C)NC(=O)[C@@H]1C[C@@H]2CCCC[C@@H]2CN1C[C@@H](O)[C@H](Cc1ccccc1)NC(=O)[C@H](CC(N)=O)NC(=O)c1ccc2ccccc2n1 [Saquinavir mesylate] | 9.21
10 | Clc1ccc(COC(Cn2ccnc2)c2ccc(Cl)cc2Cl)c(Cl)c1 (stereo not given) [Miconazole nitrate] | -0.632
11 | CCCCC(=O)N(Cc1ccc(-c2ccccc2-c2nnn[nH]2)cc1)[C@H](C(=O)O)C(C)C [Valsartan] | -1.54
12 | COc1ccccc1OCC(O)CN1CCN(CC(=O)Nc2c(C)cccc2C)CC1 (stereo not given) [Ranolazine dihydrochloride] | 1.94
13 | COCCCOc1cc(C[C@@H](C[C@H](N)[C@@H](O)C[C@H](C(=O)NCC(C)(C)C(N)=O)C(C)C)C(C)C)ccc1OC [Aliskiren hemifumarate] | 12.2
14 | NC(=O)N1c2ccccc2C=Cc2ccccc21 [Carbamazepine] | -0.497
15 | CCC(=O)O[C@]1(C(=O)SCF)[C@H](C)C[C@H]2[C@@H]3C[C@H](F)C4=CC(=O)C=C[C@]4(C)[C@@]3(F)[C@@H](O)C[C@@]21C [Fluticasone propionate] | 1.18
16 | OCc1cc(C(O)CNCCCCCCOCCCCc2ccccc2)ccc1O (stereo not given) [Salmeterol xinafoate] | 12.3
17 | Cc1cccc(C)c1OCC(C)N (stereo not given) [Mexiletine hydrochloride] | 1.36
18 | Clc1ccc2nsnc2c1NC1=NCCN1 [Tizanidine hydrochloride] | 3.69
19 | N#Cc1ccc(C(c2ccc(C#N)cc2)n2cncn2)cc1 [Letrozole] | -0.518
20 | COc1c(C)c2c(c(O)c1C/C=C(\C)CCC(=O)OCCN1CCOCC1)C(=O)OC2 [Mycophenolate mofetil] | 0.817

Row | Compound | excitability to 1-s acoustic pulses
21 | Nc1ccn([C@@H]2O[C@H](CO)[C@@H](O)C2(F)F)c(=O)n1 [Gemcitabine hydrochloride] | -1.2
22 | C[C@]12CCC(=O)C=C1CC[C@@H]1[C@@H]2[C@@H](O)C[C@@]2(C)[C@H]1CC[C@]2(O)C(=O)CO [Hydrocortisone] | 1.67
23 | CCCCCCCN(CC)CCCC(O)c1ccc(NS(C)(=O)=O)cc1 (stereo not given) [Ibutilide hemifumarate] | 12.9
24 | CNC(=O)c1cc(Oc2ccc(NC(=O)Nc3ccc(Cl)c(C(F)(F)F)c3)cc2)ccn1 [Sorafenib] | 14.4
25 | CC(C)(C(=O)c1cccnc1)c1cccnc1 [Metyrapone] | 12.2
26 | Nc1ncn([C@@H]2O[C@H](CO)[C@@H](O)[C@H]2O)c(=O)n1 [5-Azacytidine] | -3.59
27 | OC(CNCC(O)C1CCc2cc(F)ccc2O1)C1CCc2cc(F)ccc2O1 (stereo not given) [Nebivolol hydrochloride] | 15.9
28 | CCOc1nc2cccc(C(=O)O)c2n1Cc1ccc(-c2ccccc2-c2nnn[nH]2)cc1 [Candesartan] | -3.51
29 | COc1ccc(-c2ccc3cc(C(=O)O)ccc3c2)cc1C12CC3CC(CC(C3)C1)C2 [Adapalene] | -0.119
30 | CCOC(=O)N1CCC(=C2c3ccc(Cl)cc3CCc3cccnc32)CC1 [Loratidine] | -6.95
31 | CC(C)COCC(CN(Cc1ccccc1)c1ccccc1)N1CCCC1 (stereo not given) [Bepridil hydrochloride] | 15
32 | COc1ccccc1Oc1c(NS(=O)(=O)c2ccc(C(C)(C)C)cc2)nc(-c2ncccn2)nc1OCCO [Bosentan] | -1.1
33 | CNC(=O)c1ccccc1Sc1ccc2c(/C=C/c3ccccn3)n[nH]c2c1 [Axitinib] | 1.46
34 | Cc1cn([C@H]2C=C[C@@H](CO)O2)c(=O)[nH]c1=O [Stavudine] | 3.23
35 | CN[C@H]1CC[C@@H](c2ccc(Cl)c(Cl)c2)c2ccccc21 [Sertraline hydrochloride] | 8.5
36 | COC(c1ccccc1)(c1ccccc1)[C@H](Oc1nc(C)cc(C)n1)C(=O)O [Ambrisentan] | -1.87
37 | CC(C)c1nc(CN(C)C(=O)N[C@H](C(=O)N[C@@H](Cc2ccccc2)C[C@H](O)[C@H](Cc2ccccc2)NC(=O)OCc2cncs2)C(C)C)cs1 [Ritonavir] | 7.52
38 | CN(CCOc1ccc(NS(C)(=O)=O)cc1)CCc1ccc(NS(C)(=O)=O)cc1 [Dofetilide] | 4.42
39 | OCCOCCN1CCN(C2=Nc3ccccc3Sc3ccccc32)CC1 [Quetiapine hemifumarate] | 9.86
40 | O=C(O[C@@H]1C[C@@H]2C[C@H]3C[C@H](C1)N2CC3=O)c1c[nH]c2ccccc12 [Dolasetron mesylate] | 9.61
